# In PubChem BioAssay (NCATS):
# Inconclusive results are not listed. A number with no mark means an inactive call. Activity calls are given as the source filed them. Calls come from the whole dose curve; as a rule, active = well fitted inhibition curve with a large enough effect; inconclusive = small, poorly fitted or top-dose-only effect; inactive = flat fitted curve, though single readings scatter.
# How the values were obtained:
# Experiment in all cases: Cytotoxic Profiling of Annotated Libraries Using Quantitative High-Throughput Screening (AID 1296008); note: nearly all actives have a fitted effect of over 60% in size
# Details in all cases: Five cell lines viability, CellTiter-Glo ATP luminescence, 48-72 h; max response: active compounds read low
# CRL-7250 = system: CRL-7250
# Procedure, shortened: (§1)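 Compounds were pin-transferred onto cells and incubated 48 or 72 hr at 37 degree Celsius, 95% humidity. CellTiter-Glo was added, plates sat 10 min at room temperature, then ATP-coupled luminescence was imaged as the viability read-out.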
# HEK293 = system: HEK293
# Procedure, shortened: as §1
# HaCat = system: HaCat
# Procedure, shortened: as §1
# NIH3T3 = system: NIH3T3
# Procedure, shortened: as §1
# % is set by controls: 0 for no effect and ±100 for the full control effect; potency is the fitted concentration of half-maximal effect.
smiles,measurement,setting,value
Cc1cc(=O)oc2cc(O[C@@H]3SC[C@@H](O)[C@H](O)[C@H]3O)ccc12,max response,CRL-7250,-1.48%
same,max response,HEK293,-8.77%
same,max response,HaCat,4.75%
same,outcome,NIH3T3,inactive
CCOC(=O)O[C@]1(C(=O)OCCl)CC[C@H]2[C@@H]3CCC4=CC(=O)C=C[C@]4(C)[C@H]3[C@@H](O)C[C@@]21C,outcome,CRL-7250,inactive
same,outcome,HEK293,inactive
same,max response,HaCat,-4.73%
same,outcome,NIH3T3,inactive
CC(=O)N(c1onc(C)c1C)S(=O)(=O)c1ccc(N)cc1,max response,CRL-7250,-16.4%
same,max response,HEK293,4.9%
same,outcome,HaCat,inactive
same,max response,NIH3T3,-5.11%
CC1(C)OC(=O)Nc2ccc(Br)cc21,outcome,CRL-7250,inactive
same,outcome,HEK293,inactive
same,outcome,HaCat,inactive
same,max response,NIH3T3,3.48%
CC(C)C[C@@H]1[C@H](c2ccccc2)OC(=O)N1CCCN1CCCCCC1,max response,CRL-7250,-2.82%
same,Potency,HEK293,23.7 µM (active)
same,max response,HaCat,-13.9%
same,max response,NIH3T3,-3.61%
CSCC[C@H](NC(=O)[C@H](Cc1c[nH]c2ccccc12)NC(=O)CCNC(=O)OC(C)(C)C)C(=O)N[C@@H](CC(=O)O)C(=O)N[C@@H](Cc1ccccc1)C(N)=O,max response,CRL-7250,0.728%
same,max response,HEK293,0.664%
same,max response,HaCat,-2.67%
same,outcome,NIH3T3,inactive
CCCCN(CCCC)C(C(N)=O)c1ccc(OC)cc1 (configuration not stated),outcome,CRL-7250,inactive
same,max response,HEK293,-5.09%
same,max response,HaCat,2.19%
same,outcome,NIH3T3,inactive
CC(C)(Oc1ccc(Cl)cc1)C(=O)OCCCOC(=O)C(C)(C)Oc1ccc(Cl)cc1,max response,CRL-7250,-5.16%
same,max response,HEK293,-15.3%
same,max response,HaCat,-1.93%
same,max response,NIH3T3,1.4%
Fc1ccc(C(c2ccc(F)cc2)N2CCNCC2)cc1,outcome,CRL-7250,inactive
same,max response,HEK293,-6.69%
same,max response,HaCat,-17.9%
same,max response,NIH3T3,-2.81%
CCOC(=O)CN1CCCC1=O,max response,CRL-7250,1.6%
same,max response,HEK293,-12.9%
same,max response,HaCat,-7.15%
same,outcome,NIH3T3,inactive
CN1N=C(C(N)=O)CCC1=O,outcome,CRL-7250,inactive
same,outcome,HEK293,inactive
same,outcome,HaCat,inactive
same,outcome,NIH3T3,inactive
COC(=O)c1cc(Cl)c(NC(C)=O)cc1OC,max response,CRL-7250,2.72%
same,max response,HEK293,-2.05%
same,outcome,HaCat,inactive
same,outcome,NIH3T3,inactive
CCCCOCCOC(=O)c1cccnc1,outcome,CRL-7250,inactive
same,outcome,HEK293,inactive
same,max response,HaCat,-21.3%
same,max response,NIH3T3,-2.28%
COC(=O)c1ccc(NC(C)=O)cc1OC,max response,CRL-7250,-0.178%
same,max response,HEK293,-0.683%
same,max response,HaCat,-9.21%
same,max response,NIH3T3,-16.1%
COc1ccc(/C(C)=C/C(=O)O)c(OC)c1,max response,CRL-7250,0.36%
same,outcome,HEK293,inactive
same,outcome,HaCat,inactive
same,outcome,NIH3T3,inactive
COc1cc(/C=C/C(N)=O)cc(OC)c1OC,outcome,CRL-7250,inactive
same,outcome,HEK293,inactive
same,max response,HaCat,2.61%
same,outcome,NIH3T3,inactive
c1ccc2c(c1)CCc1ccccc1N2,outcome,CRL-7250,inactive
same,outcome,HEK293,inactive
same,max response,HaCat,-8.39%
same,outcome,NIH3T3,inactive
CC(=O)c1cc2ccccc2s1,max response,CRL-7250,-0.976%
same,max response,HEK293,-8.14%
same,max response,HaCat,-0.924%
same,max response,NIH3T3,1.18%
C[N+]1(CC2COC(c3ccccc3)(c3ccccc3)O2)CCCCC1 (configuration not stated),max response,CRL-7250,1.41%
same,Potency,HEK293,10 µM (active)
same,max response,HaCat,-14.4%
same,max response,NIH3T3,-38.8%
O=C(NN1CCCC1)NS(=O)(=O)c1ccc(Cl)cc1,max response,CRL-7250,-14.3%
same,max response,HEK293,2.09%
same,max response,HaCat,-45.6%
same,max response,NIH3T3,4.71%
O=C1c2ccccc2CCc2ccccc21,max response,CRL-7250,2.21%
same,max response,HEK293,-2.77%
same,outcome,HaCat,inactive
same,max response,NIH3T3,0.759%
CCCCOC(=O)CCCCCCCCC(=O)OCCCC,max response,CRL-7250,0.0544%
same,max response,HEK293,1.21%
same,max response,HaCat,-1.87%
same,outcome,NIH3T3,inactive
CC(=O)O[C@@H]1CC2C3CCc4cc(OC(=O)c5ccccc5)ccc4C3CCC2(C)[C@H]1OC(C)=O (some centres not stated),max response,CRL-7250,-8.96%
same,outcome,HEK293,inactive
same,outcome,HaCat,inactive
same,max response,NIH3T3,3.57%
CC(C)(C)C(O)/C=C/c1ccc2c(c1)OCO2 (configuration not stated),outcome,CRL-7250,inactive
same,max response,HEK293,0.172%
same,max response,HaCat,-0.175%
same,max response,NIH3T3,-4.85%
Cc1sccc1Br,max response,CRL-7250,-9.55%
same,max response,HEK293,-4.49%
same,max response,HaCat,1.43%
same,max response,NIH3T3,-2.8%
CC(C)OP(=O)(CP(=O)(OC(C)C)OC(C)C)OC(C)C,max response,CRL-7250,-7.87%
same,max response,HEK293,-0.755%
same,outcome,HaCat,inactive
same,max response,NIH3T3,-2.18%
Cc1ccc(C(C)OC(=O)C2(C)CCC(C(=O)O)C2(C)C)cc1 (configuration not stated),max response,CRL-7250,3.77%
same,outcome,HEK293,inactive
same,outcome,HaCat,inactive
same,outcome,NIH3T3,inactive
Cc1ncc(CO)c(CO)c1O,max response,CRL-7250,1.45%
same,max response,HEK293,4.28%
same,outcome,HaCat,inactive
same,max response,NIH3T3,-3.24%
